# Screening results (PubChem)
# Shown is part of a subset that was picked to be rich in hits.
# IDE exosite inh = exo-site inhibitors of human IDE, primary screen, biochemical, fluorescence anisotropy, probe displacement; purified IDE, FL-6b probe fluorescence polarization; active compounds read low; z-score at 20 µM; actives 6.3% (n = 17,000);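 active = z-score of -3 or lower, meaning strong loss of probe binding signal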;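 note: His-tagged human IDE residues 42-1019 made in E. coli with 30 nM FL-6b probe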
# Target sequence (P14735 42-1019 limits assumed): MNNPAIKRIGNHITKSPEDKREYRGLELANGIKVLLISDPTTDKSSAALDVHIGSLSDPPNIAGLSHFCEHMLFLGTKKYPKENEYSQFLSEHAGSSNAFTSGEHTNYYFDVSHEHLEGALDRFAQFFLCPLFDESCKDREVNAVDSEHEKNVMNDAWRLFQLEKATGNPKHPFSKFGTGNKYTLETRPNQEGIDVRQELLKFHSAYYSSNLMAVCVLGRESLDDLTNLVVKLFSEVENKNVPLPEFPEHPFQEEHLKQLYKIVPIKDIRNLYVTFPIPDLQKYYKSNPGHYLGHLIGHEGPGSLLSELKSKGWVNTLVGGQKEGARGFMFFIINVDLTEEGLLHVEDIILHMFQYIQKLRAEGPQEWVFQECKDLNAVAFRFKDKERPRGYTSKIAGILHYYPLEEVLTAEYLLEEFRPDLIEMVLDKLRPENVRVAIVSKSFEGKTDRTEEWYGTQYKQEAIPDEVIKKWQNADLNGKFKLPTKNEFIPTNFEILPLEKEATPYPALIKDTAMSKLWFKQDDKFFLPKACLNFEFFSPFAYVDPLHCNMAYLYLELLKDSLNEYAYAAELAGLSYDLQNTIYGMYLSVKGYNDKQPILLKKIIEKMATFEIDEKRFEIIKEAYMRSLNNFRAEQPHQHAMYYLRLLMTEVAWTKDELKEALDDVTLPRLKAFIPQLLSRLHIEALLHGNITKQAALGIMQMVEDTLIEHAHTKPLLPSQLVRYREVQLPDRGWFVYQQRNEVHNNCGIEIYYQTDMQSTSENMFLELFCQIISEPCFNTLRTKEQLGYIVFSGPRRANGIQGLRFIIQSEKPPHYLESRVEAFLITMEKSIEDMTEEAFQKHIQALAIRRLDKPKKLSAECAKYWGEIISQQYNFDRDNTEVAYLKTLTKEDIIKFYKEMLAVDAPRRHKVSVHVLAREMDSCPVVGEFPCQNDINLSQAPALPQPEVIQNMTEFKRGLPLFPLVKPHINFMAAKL
# * hit, by the source's call.
SMILES,IDE exosite inh
CN(C)C(=O)c1cccc(-c2ccc([C@@H]3[C@@H](C#N)N(C(=O)C4CC4)[C@@H]3CO)cc2)c1,-3.6*
COCC(=O)N1CCCCN2[C@H](CO)[C@@H](c3ccc(C#Cc4ccc(OC)cc4)cc3)[C@@H]2C1,-1.4
COc1ccccc1-c1ccc([C@H]2[C@@H](C#N)N(C(=O)CN(C)C)[C@@H]2CO)cc1,-4.2*
Cc1ccccc1-c1ccc([C@@H]2[C@@H](CO)N3CCCCN(C(=O)Nc4ccc(F)cc4)C[C@H]23)cc1,1.8
CN1C(=O)c2cc(NC(=O)c3cscn3)ccc2OC[C@H]2O[C@@H](CC(=O)N3CCOCC3)CC[C@H]21,1
Cc1cccc(-c2ccc([C@H]3[C@H]4CN(C(=O)NC5CCCCC5)CC(=O)N4[C@H]3CO)cc2)c1,-9.5*
COc1ccc(C(=O)Nc2ccc3c(c2)C(=O)N(C)[C@H]2CC[C@H](CC(=O)NCC4CC4)O[C@@H]2CO3)cc1,-0.44
COc1ccc2c3c(n(C)c2c1)[C@@H](CO)N(C(=O)CN(C)C)CC31CN(Cc2nccs2)C1,-1.2
O=C(Nc1ccc(F)cc1)N1CC(=O)N2[C@@H](CO)[C@H](c3ccc(-c4ccccc4)cc3)[C@@H]2C1,0.29
CCS(=O)(=O)N1CC(=O)N2[C@H](C1)[C@@H](c1ccc(C#CC3CCCCC3)cc1)[C@@H]2CO,-0.99
CN(C)C(=O)C[C@H]1C[C@@H]2c3cc(NC(=O)c4cccnc4)ccc3O[C@@H]2[C@@H](CO)O1,-0.27
CO[C@@H]1CN(C)C(=O)c2cc(NC(=O)c3ccc4c(c3)OCO4)ccc2OC[C@@H](C)N(CCC(F)(F)F)C[C@@H]1C,0.42
O=C(CC1CC1)N1CC(=O)N2[C@H](CO)[C@@H](c3ccc(/C=C/c4ccccc4)cc3)[C@@H]2C1,-1.2
O=C(C1CC1)N1CC(=O)N2[C@H](CO)[C@H](c3ccc(C#CCc4ccccc4)cc3)[C@H]2C1,-0.86
CC(=O)N(C)C[C@@H]1[C@@H](c2ccc(C#Cc3ccccn3)cc2)[C@@H](CO)N1C(C)=O,-1.8
O=C1CN(S(=O)(=O)Cc2ccccc2)C[C@H]2[C@H](c3ccc(C#Cc4ccccc4)cc3)[C@@H](CO)N12,0.58
O=C(c1ccccc1)N1CC(=O)N2[C@H](CO)[C@@H](c3ccc(C#CC4CC4)cc3)[C@H]2C1,4.2
CC=Cc1ccc2n(c1=O)C[C@@H]1[C@@H](CO)[C@H](C(=O)NCc3ccccc3Cl)N(S(C)(=O)=O)[C@H]21 (mixture of isomers),0.92
C[C@@H]1CC(=O)NCC/C=C\C[C@@H](c2cccc(Cl)c2)NC1=O,0.37
CC(=O)N1CCCCN2[C@H](C1)[C@@H](c1ccc(-c3cccc(C)c3)cc1)[C@@H]2CO,-14*
N#C[C@H]1[C@@H](c2ccccc2)[C@H](CO)N1C(=O)c1cccnc1,3.6
COc1cccc(C#Cc2ccc([C@H]3[C@@H](C#N)N(C(=O)C4CC4)[C@@H]3CO)cc2)c1,-2.6
COCC(=O)N1CC(=O)N2[C@H](CO)[C@@H](c3ccc(C#Cc4cccnc4)cc3)[C@@H]2C1,-0.3
COc1ccccc1-c1ccc([C@H]2[C@H](C#N)N(C(=O)CN(C)C)[C@H]2CO)cc1,-14*
COc1cccc(NC(=O)N2CC(=O)N3[C@H](C2)[C@@H](c2ccc(C4=CCCC4)cc2)[C@@H]3CO)c1,2.9
SMILES,IDE exosite inh
CN(C)CC(=O)N1CC2(C1)[C@@H](c1ccccc1)[C@@H](CO)N2S(C)(=O)=O,1.1
CCc1csc(N2[C@H](CO)[C@@H](c3ccc(-c4ccc(F)cc4)cc3)[C@@H]2C#N)n1,2.2
COc1cccc(C#Cc2ccc([C@H]3[C@@H](CO)N4C(=O)CN(C(=O)Cc5ccccc5)C[C@H]34)cc2)c1,-4.6*
O=C(CN1CCOCC1)N1CCCCN2[C@H](CO)[C@H](c3ccc(C#Cc4ccccc4)cc3)[C@H]2C1,-8.7*
O=C(C1CCCCC1)N1CC(=O)N2[C@H](CO)[C@@H](c3ccc(Br)cc3)[C@@H]2C1,-0.48
COCC(=O)NC[C@H]1N[C@H](CO)[C@@H]1c1ccc(-c2ccccc2)cc1,-0.6
CCCC(=O)N1CC2(C1)CN(Cc1ccccc1F)[C@H](CO)c1c2c2ccc(OC)cc2n1C,0.028
O=C(Cc1ccccn1)N1CC(=O)N2[C@H](CO)[C@@H](c3ccc(C#CCC4CCCC4)cc3)[C@H]2C1,-1.4
O=C(Nc1ccccc1)N1CCCCN2[C@H](CO)[C@H](c3ccc(C#Cc4ccccc4)cc3)[C@@H]2C1,-3.4*
O=C(c1cnccn1)N1CC(=O)N2[C@H](CO)[C@@H](c3ccc(-c4cccc(F)c4)cc3)[C@@H]2C1,-3.7*
CCS(=O)(=O)N1CC(=O)N2[C@H](CO)[C@@H](c3ccc(C#CCc4ccccc4)cc3)[C@@H]2C1,1.7
COCC#Cc1ccc([C@@H]2[C@@H](CO)N3CCCCN(S(=O)(=O)c4ccc(OC)cc4)C[C@H]23)cc1,1.2
COc1ccccc1C(=O)Nc1ccc2c(c1)C(=O)N(C)[C@H]1CC[C@H](CC(=O)Nc3cccc(C(C)C)c3)O[C@@H]1CO2,-0.35
O=C(NC[C@H]1N[C@H](CO)[C@@H]1c1ccccc1)C1CC1,3
CS(=O)(=O)N1CC(=O)N2[C@H](C1)[C@@H](c1ccc(Br)cc1)[C@@H]2CO,-1
COc1cccc(S(=O)(=O)N2CCCCN3[C@H](C2)[C@@H](c2ccc(-c4cncnc4)cc2)[C@@H]3CO)c1,0.96
COc1cccc(C#Cc2ccc([C@@H]3[C@@H](CO)N4C(=O)CN(C(=O)Cc5cccnc5)C[C@H]34)cc2)c1,-2.3
CCC(=O)N1CC2(C1)CN(Cc1cccc(Cl)c1)[C@H](CO)c1[nH]c3cc(OC)ccc3c12,-2.3
CC(=O)N(C[C@@H]1N[C@@H](CO)[C@@H]1c1ccc(-c2ccccc2)cc1)C(C)C,4.7
O=C(CN1CCOCC1)N1CCCCN2[C@H](CO)[C@H](c3ccc(-c4ccccc4F)cc3)[C@@H]2C1,-0.00058
Cc1ccc(S(=O)(=O)N[C@H]2CC[C@@H](CC(=O)NCc3ccncn3)O[C@H]2CO)cc1,0.3
C/C=C/c1ccc([C@H]2[C@H](CO)N3C(=O)CN(C(=O)Nc4ccc(OC)cc4)C[C@@H]23)cc1,-0.39
COc1cccc(-c2ccc([C@H]3[C@@H](CO)N4CCCCN(CC5CC5)C[C@H]34)cc2)c1,-5.1*
O=C(C1CCCCC1)N1CC(=O)N2[C@H](CO)[C@H](c3ccc(C#Cc4cccc(F)c4)cc3)[C@@H]2C1,0.66
O=C(c1ccc(F)cc1)N1CCCCN2[C@@H](CO)[C@@H](c3ccc(/C=C/c4ccccc4)cc3)[C@@H]2C1,-0.79
SMILES,IDE exosite inh
CO[C@@H](CN(C)S(=O)(=O)c1ccc(C)cc1)[C@H](C)CN(C(=O)Nc1ccccc1F)[C@@H](C)CO,-0.75
COCC(=O)N1CC2(CN(S(C)(=O)=O)C2)c2c(n(C)c3cc(OC)ccc23)[C@H]1CO,0.79
COCC#Cc1ccc([C@@H]2[C@@H](CO)N3C(=O)CN(C(=O)Nc4ccccc4F)C[C@H]23)cc1,-1.7
O=C(C[C@H]1CC[C@@H]2[C@H](COC[C@H](O)CN2C(=O)c2ccncc2)O1)NCc1cc(F)cc(F)c1,0.45
C/C=C/c1ccc([C@H]2[C@@H](C#N)N(C(=O)Cc3ccccn3)[C@H]2CO)cc1,-2
C[C@H](CO)N1C[C@H](C)[C@@H](CN(C)Cc2ccc(-c3ccccc3)cc2)Oc2ccc(N(C)C)cc2CC1=O,0.27
